Shown are actives, neighbours in structure and some others; about 5.6% of the full set was active somewhere.
VP16 counter = inhibits Gal4-VP16 luciferase reporter, ROR gamma counter-screen | Drosophila S2 Gal4-VP16 UAS-luciferase, luminescence, 20 h | Potency, µM (titrated, usually from 53.6 µM), for inactives: at the top dose activity, negative = inhibition, most hits filed as inhibitors | 310,000 compounds, 3.5% hits | AID 2546;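 also: Gal4-VP16 expression switched on by copper sulfate through the metallothionein promoter; potency is read from the fitted curve at half-maximal effect; nearly all actives have a fitted effect of over 50% in size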
CtBP-E1A blk = blocks the CtBP interaction with E1A; AID 651724; 340,000 compounds, 0.49% hits; activity change, % (test concentration not listed); AlphaScreen GST-E1A/His-CtBP binding, 1536-well; stronger effect = lower value; in the data active = activity change below about -65%; inconclusive = mostly about -30% to -63%
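Steps: dispense buffer (Tris pH 8.0, NaCl 300 mM, TCEP 1 mM, BSA, Tween 20); add 5X protein mix (GST-E1A, His-CtBP, 125 nM each); pin 23 nL compound; 2 h at 37 °C, dark; add 5X beads (50 ug/mL); 1 h; read.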
PKM2 activator = PKM2 (human) enzyme activation. purified PKM2, Kinase-Glo ATP luminescence, activation; response scale: 0% is enzyme alone, no compound. AID 1631. Potency, µM (doses to about 57.5 µM), for the others: at the top dose activation, actives largely listed as activators. 260,000 compounds, 0.34% hits. P14618; also: potency is read from the fitted curve at half-maximal effect; nearly all actives have a fitted effect of over 55% in size
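Purified hPK-M2 (>95%) run at intermediate activity with 0.1 mM ADP and 0.5 mM PEP in 50 mM imidazole pH 7.2, KCl, MgCl2; 1 h room temperature. ATP formed read by Kinase-Glo luminescence; normalized to uninhibited and no-enzyme controls.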
Six1-Eya2 inh = blocks human Six1 binding to Eya2. Q15475+O00167. AlphaScreen GST-Six1/His-Eya2 binding, biochemical; stronger effect = lower value. activity change, % (concentration not given with the values). 360,000 compounds, 0.56% hits; in the data active = activity change below about -65%; inconclusive = mostly about -30% to -63%
Target sequence (O00167 whole entry, looked up): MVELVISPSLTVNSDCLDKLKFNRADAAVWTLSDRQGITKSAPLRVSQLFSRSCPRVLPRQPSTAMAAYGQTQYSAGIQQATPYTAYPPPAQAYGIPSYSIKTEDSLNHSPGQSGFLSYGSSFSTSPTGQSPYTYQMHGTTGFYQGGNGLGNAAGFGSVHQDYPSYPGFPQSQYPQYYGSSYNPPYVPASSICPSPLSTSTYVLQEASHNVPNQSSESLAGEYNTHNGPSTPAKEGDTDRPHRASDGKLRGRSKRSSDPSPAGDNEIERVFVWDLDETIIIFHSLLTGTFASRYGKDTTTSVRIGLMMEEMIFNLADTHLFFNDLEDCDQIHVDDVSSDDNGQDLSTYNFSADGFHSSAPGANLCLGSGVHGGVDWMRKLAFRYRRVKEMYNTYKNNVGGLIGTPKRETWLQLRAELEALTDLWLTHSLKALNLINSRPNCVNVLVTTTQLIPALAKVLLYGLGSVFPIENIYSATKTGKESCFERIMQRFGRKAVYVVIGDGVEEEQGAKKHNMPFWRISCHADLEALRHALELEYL
Target sequence (Q15475 whole entry, looked up): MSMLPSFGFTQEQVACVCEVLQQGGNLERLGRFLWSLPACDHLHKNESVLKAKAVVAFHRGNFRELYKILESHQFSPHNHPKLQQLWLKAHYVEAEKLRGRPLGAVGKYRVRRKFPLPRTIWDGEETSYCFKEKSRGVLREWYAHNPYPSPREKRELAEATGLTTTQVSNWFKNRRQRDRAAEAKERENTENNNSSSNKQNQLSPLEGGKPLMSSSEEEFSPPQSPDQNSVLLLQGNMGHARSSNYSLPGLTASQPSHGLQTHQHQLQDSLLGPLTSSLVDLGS
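GST-Six1 + His-Eya2 (5X stock: 250/500 nM); Tris pH 8.0, 300 mM NaCl, 0.05% BSA, 0.02% Tween 20; GSH donor/Ni acceptor beads; 1 h 37 °C dark; AlphaScreen readout.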
RORg inh = inhibitors of mouse ROR gamma transcriptional activity; Potency, µM (highest dose often 53.6 µM), for inactives: top-dose activity change, negative = inhibition, most hits filed as inhibitors; P51450; 310,000 compounds, 5.4% hits; Drosophila S2 Gal4-RORgamma UAS-luciferase reporter, 20 h; also: potency is read from the fitted curve at half-maximal effect; nearly all actives have a fitted effect of over 60% in size
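Stably transfected Drosophila Schneider cells are the test system, with ROR gamma fused to Gal4 and luciferase under UAS control; luminescence is read after 20 hr of 700 uM copper sulfate induction at ambient temperature.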
* marks the source's active call; other numbers are inactive results; ? = inconclusive; . = no result shown; [ ] = dose if it differs, or a comment. Unless noted, calls follow the shape of the dose curve; as a rule, active = well fitted curve in the direction sought with a large enough effect; inconclusive = small, poorly fitted or top-dose-only effect, or another doubt; inactive = no such curve, though single readings can be large; an effect the other way counts as inactive or inconclusive. % is scaled to controls: 0 for no effect and ±100 for the full control effect.

SMILES	VP16 counter	CtBP-E1A blk	PKM2 activator	Six1-Eya2 inh	RORg inh
Cc1cc(/C=C2/SC(=S)N(c3ccc([N+](=O)[O-])cc3)C2=O)c(C)n1-c1cccnc1	0.89µM*	-8	3%	-9	3.2µM*
O=C(O)c1cccc(NC(=S)N/N=C/c2ccccc2OCc2cccc(Br)c2)c1	-8%	0	-15%	-15	11µM*
O=C(NC(=S)NCCc1ccccn1)c1ccco1	12%	-16	?	0	?
COc1cc(/C=N\Nc2nc(-c3ccc(C)cc3)c(NC(C)=O)s2)ccc1O	-1%	?	18µM*	-8	2%
CCCCC(=O)Nc1ccc(N2CCN(C(=O)c3ccco3)CC2)cc1	3%	-2	-4%	9	-11%
O=C(N/N=C/c1ccc(Br)o1)c1ccc2c(c1)OCCO2	?	-11	-3%	-27	11µM*
COCCn1c(SCC(=O)NC(C)c2ccc(F)cc2)nc2ccccc21 (stereo not drawn)	0%	0	-8%	-11	0%
CC(=O)Nc1ccc(S(=O)(=O)NCC(=O)N2CCN(S(=O)(=O)c3cccs3)CC2)cc1	.	-11	.	6	.
Nc1nc2ccccc2n1/N=C/c1ccc(-c2ccccc2)o1	?	-9	0%	-8	7.9µM*
CS(=O)(=O)c1ncc(Cl)c(C(=O)Nc2ccc(OC(F)F)cc2)n1	1.3µM*	0	-1%	2	3.5µM*
Cn1cc(-c2nnnn2-c2cccc(C(F)(F)F)c2)c(C(F)(F)F)n1	-4%[0.365 µM]	-3	10%	1	10µM*
COc1cc(/C=C/c2ccc3cccc(O)c3n2)ccc1O	3.2µM*	.	.	-2	3.2µM*
COc1ccccc1N1CCN(C(=O)c2cc(-c3ccc(F)cc3)[nH]c2C)CC1	-4%	-2	.	-7	?
Cc1ccc(S(=O)(=O)N2CCC(n3nnc4cc(C)ccc43)CC2)cc1	5%	8	0%	4	37%
CCCCn1c(-c2csc(C(C)C)c2)n[nH]c1=S	?	-6	-3%	10	4µM*
O=C(NCc1n[nH]c(=S)n1-c1cccc(Cl)c1)c1cccs1	0%	3	-16%	0	-2%
O=C(CNC(=O)OCc1ccccc1)NCC(=O)Oc1ccc([N+](=O)[O-])cc1	.	8	.	6	.
Fc1cccc2sc(N3CCCC3)nc12	8%	6	-17%	7	-17%
COCCCNC(=S)N1CCN(C(c2ccccc2)c2ccccc2)CC1	?	0	-4%	15	16µM*
Cc1noc(C)c1NC(=O)Nc1ccc2c(c1)CC(=O)N([C@H](C)CO)C[C@@H](C)[C@H](CN(C)CC1CCCCC1)O2	.	-9	.	5	.
Cc1ccccc1OCC(=O)Nc1ccc(C(N)=O)cc1	7%	7	0%	-1	5%
Cc1ccc(-c2nc3ccc(C)cn3c2Cc2ccccn2)cc1	.	-5	.	2	.
NC(=O)N/N=C/c1ccc(OCc2cccc(Cl)c2)cc1	4%	-8	1%	10	-2%
Cc1ccc(C(=O)Nc2nnc(-c3ccco3)o2)cc1C	0.89µM*	-14	-6%	-22	0.63µM*
CC(=O)C1[C@H](N(C)C)CC2C3CC=C4CC(O)CC[C@]4(C)C3CC[C@@]21C (stereo partly drawn)	-8%	-22	.	-4	-15%
SMILES	VP16 counter	CtBP-E1A blk	PKM2 activator	Six1-Eya2 inh	RORg inh
C/C(=N\NC(=S)NCCc1ccccc1)c1ccc(C)cc1	5µM*	-16	5%	-23	2.8µM*
CC(C)(C)C(=O)Nc1cccc(-c2nc3ccccc3c(=O)o2)c1	?	8	2%	-2	14µM*
O=C(CSc1ccc(-c2ccccn2)nn1)c1ccc(F)cc1	16%	-14	-7%	-12	-27%
Cc1ccc(-c2sc(C(=O)NN)c(C)c2C#N)cc1	7.1µM*	9	3%	3	4.5µM*
COC(=O)c1cc(OC)c(OC)cc1N1C(=O)CCCC1=O	3%	.	.	-2	15%
C#CCN(C[C@H]1[C@H](OC(=O)Nc2c(C)noc2C)[C@H](OC(=O)Nc2c(C)noc2C)C[C@@H](C(=O)OC)[C@H]1C(=O)OC)S(=O)(=O)c1ccc(C)cc1	.	0	.	11	.
CC(C)C(=O)Nc1cccc(COc2ccc(CN(CCc3ccccc3)C(=O)OC(C)(C)C)cc2)c1	.	-4	.	-22	.
Cc1[nH]nc(SCC(=O)NC2CCCCC2)c1[N+](=O)[O-]	3%[10 µM]	0	-4%	1	20%
CC[C@H](C)[C@H](NC(=O)[C@H](C)NC(=O)[C@H](CC(=O)O)NC(=O)[C@H](CO)NC(=O)[C@@H](N)Cc1cnc[nH]1)C(=O)N[C@@H](Cc1ccccc1)C(=O)N[C@H](C(=O)N[C@@H](CCC(N)=O)C(=O)N[C@@H](CCC(N)=O)C(=O)N[C@@H](Cc1ccc(O)cc1)C(=O)N[C@@H](CO)C(=O)N[C@@H](CCCCN)C(=O)N[C@@H](CC(C)C)C(=O)N[C@@H](CC(C)C)C(=O)N[C@@H](C)C(=O)N[C@@H](CCCCN)C(=O)N[C@@H](CC(C)C)C(=O)N[C@@H](C)C(=O)N[C@@H](CC(C)C)C(=O)N[C@@H](CCC(N)=O)C(=O)N[C@@H](CCCCN)C(=O)N[C@@H](Cc1ccc(O)cc1)C(=O)N[C@@H](CC(C)C)C(=O)N[C@@H](C)C(=O)N[C@@H](CO)C(=O)N[C@H](C(=O)N[C@@H](CC(C)C)C(=O)NCC(=O)N[C@@H](CO)C(=O)N[C@@H](CCCNC(=N)N)C(=O)N[C@H](C(=O)N[C@@H](CO)C(=O)N1CCC[C@H]1C(=O)N1CCC[C@H]1C(=O)N1CCC[C@H]1C(N)=O)[C@@H](C)O)[C@@H](C)CC)[C@@H](C)O	-3%	.	.	.	-3%
COc1ccc(CNc2cc(C)ccc2C)c(OC)c1OC	-11%[0.365 µM]	-9	1%	-17	-21%
CCCn1nnnc1NC(=O)COc1ccc(CC)cc1	11µM*	-10	-5%	-11	10µM*
c1ccc(-c2c[nH]c3[n+]2CCCCC3)cc1	?	8	2%	-6	22µM*
CCCC(=O)NC(c1ccc(OC)c(OC)c1)c1c(O)ccc2ccccc12 (stereo not drawn)	0%	-5	-7%	-1	31%
CCC(C)(C)c1ccc(Oc2cccc(C(=O)O)c2)cc1	?	7	-1%	-8	-26%
Cc1ccc(C#N)cc1	-1%	.	.	.	20%
Cc1ccsc1/C=N/Nc1nc2ccccc2[nH]1	1.4µM*	-2	-26%	-8	1.4µM*
CCC(NS(=O)(=O)c1ccc2c(c1)NC(=O)C(C)C(=O)N2)c1cccs1 (stereo not drawn)	11%	21	-2%	10	1%
CC1=CC(C2CC(=O)N(c3ccc(C)cc3)C2=O)CC2C(=O)N(c3ccc(C)cc3)C(=O)C12 (stereo not drawn)	-11%	1	-2%	13	36%
CCC(C)CCN1CCN=C1Nc1ccccc1 (stereo not drawn)	.	1	.	-2	.
S=c1[nH]nc(C2CC2c2ccc(Cl)cc2)n1-c1ccc(Cl)cc1 (stereo not drawn)	?	-5	3%	-12	2.2µM*
CC(CCc1ccccc1)NC(=S)NC1CCCCC1 (stereo not drawn)	16µM*	-21	-10%	3	2.5µM*
CSc1ccc(C(=O)C2CCCN(C(=O)Cc3nonc3C)C2)cc1 (stereo not drawn)	-3%	0	-26%	9	34%
O=C(N/N=C/C1CC2C=CC1C2)c1ccccc1O (stereo not drawn)	?	-10	-14%	-1	4.5µM*
COc1cccc(NC(=O)CN(C)CC(=O)Nc2ccc(Cl)cc2[N+](=O)[O-])c1	-7%	1	3.2µM*	-11	?
Cc1cccc(OCCn2c(S(=O)(=O)O)nc3ccccc32)c1	-2%	8	-4%	0	18%
CN1CCN(c2ncc3nc(-c4cccs4)c(=O)n(C[C@H]4CCCO4)c3n2)CC1	11%	.	.	.	-8%
C/C(=N\Nc1nc2ccccc2[nH]1)c1ccccn1	-70%	.	.	.	2.5µM*
Cn1cc(-c2nc3cnc(N4CCNCC4)nc3n(C)c2=O)c2ccccc21	11µM*	.	.	.	10µM*
O=C1/C(=C/c2cccnc2)SC(=S)N1N1CCOCC1	-14%	-5	6%	-4	-43%
